About 14,000 (4.5%) of roughly 310,000 compounds showed an effect of 50% or more. The effect is printed as a negative number. Only a selection was taken, and strong results are over-represented in it overall.
The compounds below were run against human ether-à-go-go-related gene (hERG) potassium channel (human, UniProt Q12809) (assay: primary screen, population patch clamp on CHO cells stably expressing hERG; higher = less effect of the substance).
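Also: peak tail current of the secondary pulse compared with the same well before compound.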

Sequence of human ether-à-go-go-related gene (hERG) potassium channel (Q12809 whole entry, looked up): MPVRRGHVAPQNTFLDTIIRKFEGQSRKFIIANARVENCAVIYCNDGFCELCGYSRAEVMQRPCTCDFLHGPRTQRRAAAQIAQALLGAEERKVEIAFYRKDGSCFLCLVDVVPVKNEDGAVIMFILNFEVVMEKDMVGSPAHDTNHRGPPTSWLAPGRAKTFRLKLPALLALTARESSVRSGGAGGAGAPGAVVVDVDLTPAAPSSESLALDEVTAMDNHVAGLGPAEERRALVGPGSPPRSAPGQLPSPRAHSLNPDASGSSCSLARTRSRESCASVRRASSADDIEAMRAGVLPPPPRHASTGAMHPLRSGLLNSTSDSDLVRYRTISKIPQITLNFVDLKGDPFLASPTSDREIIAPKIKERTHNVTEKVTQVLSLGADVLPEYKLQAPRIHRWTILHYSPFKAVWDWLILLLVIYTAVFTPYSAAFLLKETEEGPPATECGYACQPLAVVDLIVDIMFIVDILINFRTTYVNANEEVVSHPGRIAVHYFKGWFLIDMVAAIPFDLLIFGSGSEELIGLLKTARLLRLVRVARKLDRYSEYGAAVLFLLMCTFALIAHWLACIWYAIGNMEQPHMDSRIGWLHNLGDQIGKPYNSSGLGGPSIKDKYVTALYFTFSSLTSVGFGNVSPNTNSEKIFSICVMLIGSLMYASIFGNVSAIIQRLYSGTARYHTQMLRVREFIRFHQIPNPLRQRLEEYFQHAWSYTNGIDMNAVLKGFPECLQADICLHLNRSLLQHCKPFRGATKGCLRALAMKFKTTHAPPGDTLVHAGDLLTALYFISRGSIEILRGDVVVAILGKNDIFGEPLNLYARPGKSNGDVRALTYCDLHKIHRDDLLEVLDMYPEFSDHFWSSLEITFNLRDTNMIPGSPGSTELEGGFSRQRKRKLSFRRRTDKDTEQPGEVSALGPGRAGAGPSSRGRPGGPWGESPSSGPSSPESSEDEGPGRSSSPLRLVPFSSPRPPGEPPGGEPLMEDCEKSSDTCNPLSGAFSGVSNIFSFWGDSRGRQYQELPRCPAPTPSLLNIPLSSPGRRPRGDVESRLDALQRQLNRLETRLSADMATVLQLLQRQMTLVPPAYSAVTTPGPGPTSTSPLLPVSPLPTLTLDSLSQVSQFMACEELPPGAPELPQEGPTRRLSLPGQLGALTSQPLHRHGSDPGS

SMILES | hERG current change (%, negative = inhibition) at 10uM
COc1ccc(NC(=O)c2ccccc2Cl)cc1NC(=O)CN1CCOCC1 | -5.99%
COc1ccc(C(CNC(=O)c2oc3ccc(Cl)cc3c2C)N2CCCCC2)cc1 (centres unmarked) | -25.9%
CCOc1ccc(N(CC(=O)NCCCOC)S(C)(=O)=O)cc1 | 4.53%
Cc1cc(N(C)C)c(C#N)c(N2CCCCC2)n1 | -4.92%
COc1ccc(N2CCN(CCCNC(=O)CC3Oc4ccc(C)cc4NC3=O)CC2)cc1 (centres unmarked) | -55.5%
COc1ccc(C(=O)NCCSCc2ccccc2)cc1OC | -5.31%
CCOc1ccccc1OCC(=O)OCC(=O)c1c(N)n(CC(C)C)c(=O)n(C)c1=O | -67.5%
CCOc1ccc(NC(=O)c2ccc(-c3csc(C)n3)cc2)cc1 | 16.5%
COc1cc(/C=N\NC(=O)CNC(=O)C2COc3ccccc3O2)ccc1O (centres unmarked) | -26.8%
S=C(Nc1ccccc1)N1CCN(C2CCCCC2)CC1 | -2.89%
COCCCn1cc(C(=O)c2cc(OC)ccc2OCC(=O)N2CCCCC2C)cc(C#N)c1=O (centres unmarked) | -22.9%
N#C/C(=C\c1ccc(C#N)cc1)C(=O)N1CCCC1 | 7.75%
O=C1OCCN1C(=O)[C@H]1[C@H](c2ccc([N+](=O)[O-])cc2)C(c2cccc(Cl)c2)=NN1c1ccccc1 | 5.99%
O=C(NCc1cccs1)[C@@H]1CSC2c3ccccc3C(=O)N21 (some centres unmarked) | 8.92%
CCOC(=O)c1sc2ncnc(NCC(c3cccs3)N(C)C)c2c1C (centres unmarked) | 5.57%
C=CCN1CCN(C(=O)CCCc2ccccc2)CC1 | 26.1%
Cc1ccccc1NS(=O)(=O)c1ccc(C(=O)NCC(c2ccco2)N2CCCCC2)cc1 (centres unmarked) | 5.89%
COc1ccc(C(C(=O)NC2CCCCC2)N(C(=O)c2ccco2)c2ccc(-n3cnnn3)c(C)c2)cc1 (centres unmarked) | 8.93%
CC(C)(O)C#Cc1ccc(CN2CCN(Cc3ccccc3)C(CCO)C2)s1 (centres unmarked) | 4.64%
O=C(c1ccco1)N1CCN(Cc2nc(-c3cccs3)no2)CC1 | -38.1%
CC(=O)Nc1cccc(C(=O)/C=C/c2ccc(F)cc2)c1 | -31.1%
O=C1c2ccccc2C(=O)N1CCCCN(C(=O)c1cc([N+](=O)[O-])cc([N+](=O)[O-])c1)c1ccc(Cl)cc1 | 5.87%
CCc1nn(CCCC(=O)Nc2ccc(C)c(C)c2)c(=O)c2cc3occc3n12 | 4.15%

SMILES | hERG current change (%, negative = inhibition) at 10uM
O=C(/C=C/c1ccc(Cl)c([N+](=O)[O-])c1)Nc1cccnc1 | -17.3%
CCCn1nc2cc(C(=O)NCc3ccc(OC(F)(F)F)cc3)ccc2c1OCC | 14.3%
COc1cc(C(=O)NC2CC3CCCC(C2)N3Cc2ccccc2)cc(OC)c1OC (centres unmarked) | 8.89%
CCN1C(=O)C(CC(=O)Nc2ccc(OC)cc2)N(CCc2ccc(F)cc2)C1=S (centres unmarked) | -6.48%
COc1ccc(-c2cc(=O)oc3c(C)c(OC(C)C(=O)Nc4ccc(CN5CCOCC5)cc4)ccc23)cc1 (centres unmarked) | -5.78%
CCCc1ccc(Oc2c(-c3ccc(O)c(C)c3O)n[nH]c2C)cc1 | -13.2%
CC(=O)n1cc([C@H]2C=C(C(N)=O)O[C@@H](OCc3ccc(CO)cc3)C2)c2ccccc21 | -16.8%
Cc1ccc(-c2c(C#N)c(N)nc3c2CCCCC3)o1 | -5.84%
C(=C\c1ccccc1)/CSc1nnc(-c2cccnc2)n1Cc1ccco1 | -70.8%
CCOCCn1cnc2sc(C(=O)NCC(=O)OCC)c(C)c2c1=O | -3.75%
CC(C)c1ccc(OCc2ccc(C(=O)NN3CCN(C)CC3)o2)cc1 | -31.7%
CN1CCCC2(CCCN(Cc3nc(Cc4cccc(C(F)(F)F)c4)no3)C2)C1 (centres unmarked) | -45.2%
OC1CCCN(CC(O)COc2ccc(-c3ccccc3)cc2)C1 (centres unmarked) | -52.9%
CCn1cc(C(=O)N(C)Cc2ccc(OC(F)F)cc2)c(=O)c2ccc(C)nc21 | -65.1%
CC(C)(C)c1ccc(NC(=O)CN2C(=O)NC(C)(C3CC3)C2=O)cc1 (centres unmarked) | -25.5%
Cc1ccc(-c2noc(C3CCCCC3)n2)cc1 | 16.1%
NNC(=O)c1ccc(Oc2cc(Cl)cc(Cl)c2)o1 | 1.1%
O=C(O)C(=O)O.c1ccc(-c2ccccc2OCCN2CCCCC2)cc1 | -45.9%
O=C(C1CCC1)N1CCN(S(=O)(=O)c2ccc(Br)cc2Cl)CC1 | -21.8%
CC(Sc1ncnc2ccccc12)C(=O)Nc1ccc2c(c1)OCCO2 (centres unmarked) | 5.25%
CC1(c2ccccc2)NC(=O)N(CC(=O)NNC(=O)c2ccccc2)C1=O (centres unmarked) | 21.3%
Cc1ccc(C(=O)NCCN2CCOCC2)cc1 | 12%
Cc1ccccc1CN(CC(=O)Nc1cccc([N+](=O)[O-])c1)S(=O)(=O)c1ccc(Cl)cc1 | 15.1%

SMILES | hERG current change (%, negative = inhibition) at 10uM
Cc1ccc(C(=O)Nc2nnc(-c3ccc(C(C)(C)C)cc3)s2)cc1 | 4.81%
CCc1cccc(C)c1NC(=S)NCC(c1cccnc1)N1CCOCC1 (centres unmarked) | -14.3%
Cc1ccc(S(=O)(=O)N2CCN(Cc3cc(=O)n4ccccc4n3)CC2)cc1C | -40.5%
O=C(c1ccc2c(=O)n3c(nc2c1)CCCCC3)N1CCN(c2ccc([N+](=O)[O-])cc2)CC1 | -73%
O=C(NCCc1cccc(F)c1)C1CCCN(c2nc3ccccc3s2)C1 (centres unmarked) | 7.76%
CC1C(=O)C(C)C(c2ccc([N+](=O)[O-])cc2)NC1c1ccc([N+](=O)[O-])cc1 (centres unmarked) | -46%
Cn1c2c(c(=O)n(C)c1=O)C(NC(=O)c1ccco1)(C(F)(F)F)C(=O)N2 (centres unmarked) | 16.3%
Cl.c1ccc2c(c1)oc1c(NCCN3CCOCC3)ncnc12 | -5.4%
O=C(CN1C(=O)C2CCCCC2C1=O)Nc1ccc(OC(F)F)c(Cl)c1 (centres unmarked) | -2.68%
CCOC(=O)/C=c1\s/c(=C\c2c(OC)ccc3ccccc23)c(=O)n1CC(=O)NCC1CCCO1 (centres unmarked) | 2.13%
Cc1ccc(C(O)c2ccc(-n3ccnc3)cc2)cc1 (centres unmarked) | -1.74%
CCOc1ccccc1CN1CCCC(C(=O)c2cc(F)ccc2F)C1 (centres unmarked) | -50.8%
O=C(Cc1ccc(F)cc1)NCCS(=O)(=O)N1CCN(c2ccccc2)CC1 | 5.42%
COc1cccc(NC(=O)[C@H](CC(C)C)NC(=O)[C@@H]2Cc3ccccc3CN2)c1 | -16%
O=C(Nc1ccc(F)cc1)OC1CN2CCC1CC2 (centres unmarked) | -27.5%
COc1ccc(CC2(CO)CCN(Cc3cnn(-c4ccc(F)cc4)c3)CC2)cc1 | -76.4%
Cc1nn(CCCC(=O)NCc2ccc(Cl)cc2)c(C)c1[N+](=O)[O-] | -41.9%
CC(NC(=O)CN1CCN(c2cccc(Cl)c2)CC1)c1ccccc1 (centres unmarked) | 4.34%
CCOCCCNCc1ccc(OCc2ccccc2Cl)cc1 | -46.9%
COc1cccc(OCC(O)CN2CCN(c3ccc(F)cc3)CC2)c1.Cl (centres unmarked) | -58.6%
CCOC(=O)C1CCCN(C(=O)c2sc3nc(-c4ccc(OC)cc4)cn3c2C)C1 (centres unmarked) | -55.4%
COC(=O)c1ccc(N2CCc3ccccc32)c([N+](=O)[O-])c1 | 10.5%
CN1CC(C(=O)c2cccc(C(F)(F)F)c2)C(c2ccc(Cl)cc2)C1 (centres unmarked) | -20%

SMILES | hERG current change (%, negative = inhibition) at 10uM
Cc1csc(NC(=O)CCc2c(C)nc3cc(-c4cccc(F)c4)nn3c2C)n1 | -17.3%
COc1ccc(S(=O)(=O)N2CCCC(C(F)(F)F)C2)cc1 (centres unmarked) | 10.2%
O=C(NCC(=O)N1CCN(c2ncc(C(F)(F)F)cc2Cl)CC1)c1ccc(Br)o1 | -50.6%
CCN1CCN(c2c(Cl)cccc2NC(=O)c2ccc([N+](=O)[O-])cc2)CC1 | -72%
COC(=O)c1[nH]c2cc(OC)ccc2c1NC(=O)CCN1CCCCC1 | -20.5%
Cc1ccc(S(=O)(=O)N2CCN(Cc3ccccc3C(F)(F)F)CC2)cc1 | -5.53%
C[C@@H]1CC[C@]2(O[C@H](CCO)C[C@@H](O)[C@@H]2O)O1 | 0.536%
Cc1ccc(S(=O)(=O)N2CCCCC2)cc1NC(=O)COC(=O)CNC(=O)c1cc(Cl)cc([N+](=O)[O-])c1 | -51.4%
CNc1nc(SC(C)C(=O)Nc2ccc(Cl)c(Cl)c2)nc(N2CCOCC2)n1 (centres unmarked) | 19.6%
Cc1ccsc1CN(C(=O)c1ccccc1)C1CCS(=O)(=O)C1 (centres unmarked) | 2.16%
CCOC(=O)c1cc(-c2ccccc2)n(CC(=O)Nc2ccc(OC)cc2)c1C | 6.19%
O=[N+]([O-])/C(C(Cl)=C(Cl)Cl)=C(/Sc1ccccc1)N1CCCCC1 | 4.71%
O=C(c1ccccc1Cl)N1CCN(Cc2ccc3c(c2)OCO3)CC1 | -21.1%
Cc1ccc(C(=O)N2CCN(c3ccc(NC(=O)COc4ccccc4C)cc3)CC2)cc1 | -73.6%
CC1(C)CC(=O)c2cc(OCC(=O)NCCCN3CCN(c4ccc(F)cc4)CC3)ccc2O1 | -72.9%
Cc1cc(C)cc(OCC(=O)OCC(=O)NCc2ccco2)c1 | 4.8%
CCN(Cc1ccccc1)C(=O)CCc1nc(CN2CCN(C(=O)c3ccc([N+](=O)[O-])cc3)CC2)no1 | -64.2%
CC1CCCC(NC(=O)c2ccc(COc3ccccc3)o2)C1C (centres unmarked) | 0.0111%
CCN(CC#CCC(O)(c1ccccc1)C1CCCC1)C(C)C.Cl (centres unmarked) | -18.9%
N#Cc1ccc(NC(=O)CN2CCN(c3ccccn3)CC2)cc1 | -71.9%
